# Source: the supplement of paper PMC4894684
# Where a name gives a salt, the structure may show the parent alone. ± gives the standard deviation of the averaged measurements.
# Test system: Toxoplasma gondii RH (in HFF)
# Assay: parasite growth relative to the screen mean (all compounds = 100%); higher = less inhibition of parasite growth
# Details: 5 µM; 72 h; oxygen 21 %
# Outline: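 RH β-Gal–GFP Toxoplasma at MOI 1:5 was used to infect confluent human foreskin fibroblasts in 96-well plates within 2 h of pin-transferring compounds to 5 µM final. After 72 h at 21% O2, parasite number was determined by CPRG β-Gal assay against standard curves on the same plate. Growth is relative to the screen mean and averaged over two screens, with all compounds = 100%.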
row,SMILES,parasite growth
1,CCOC(=O)C1=C(N)Oc2ccc(Br)cc2C1C(C#N)C(=O)OCC (stereo not given),135 ± 2.5%
2,CC1(C)CCC(C)(C)c2cc(C3(c4ccc(C(=O)O)cc4)OCCO3)ccc21,115 ± 34%
3,CCc1cc2c(c(CC)n1)CCC(=O)N2Cc1ccc(-c2ccccc2-c2nn[nH]n2)cc1 [ZD 7155 hydrochloride],91.1 ± 57%
4,C[C@H](NC(=O)c1sccc1OCc1ccc(Cl)cc1)c1ccccc1,38.7 ± 22%
5,NS(=O)(=O)c1cc2c(cc1Cl)NC(C1CC3C=CC1C3)NS2(=O)=O (stereo not given) [Cyclothiazide],118 ± 1.8%
6,N=C(N)NC(=O)Cc1c(Cl)cccc1Cl [Guanfacine hydrochloride],162 ± 45%
7,CCCOc1ccccc1-c1nc2[nH]nnc2c(=O)[nH]1 [Zaprinast],98.3 ± 14%
8,N=C(N)N/N=C/c1c(Cl)cccc1Cl [Guanabenz acetate],99.52 ± 0.3%
9,CN1CCN(C2=Cc3ccccc3Oc3ccc(Cl)cc32)CC1,31.7 ± 7.6%
10,C/C=C1\C(=O)C[C@H]2[C@@H]3CCC4=CC(=O)CC[C@]4(C)[C@H]3CC[C@]12C [Guggulsterone],90.6 ± 26%
11,CN=c1nc(-c2ccccc2)n(-c2ccccc2)s1,127 ± 29%
12,COc1ccc(C2CNC(=O)C2)cc1OC1CCCC1 (stereo not given) [Rolipram],92.1 ± 23%
13,Nc1nc(N)nc(-c2cc(Cl)ccc2Cl)n1 [Irsogladine maleate],127 ± 27%
14,CCCCN1CCCC1CNC(=O)c1cc(C#N)c2ccccc2c1OC (stereo not given) [Nafadotride],127 ± 15%
15,COC(=O)/C=C/c1cccc(N(Cc2ccc(-c3ccc(N(C)C)cc3)cc2)C(=O)C2CCCCC2)c1 [Fexaramine],159 ± 7.7%
